GalR3 antag = human GalR3 antagonism. HEK293 GalR3-CNG cAMP membrane potential fluorescence; galR3 body fused to GalR1 C-terminus. inhibition, % at 3 µM. hit rate 0.44% among 360,000;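 active means inhibition above the screen-wide average plus 3 SD, cut at about 13% in these data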;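 further: forskolin and galanin both at EC90 stimulate the cells; cAMP rise reported by CNG channel membrane potential dye signal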
NR5A2 inv ag = suppresses constitutive activity of human LRH-1. O00482. HEK293T StAR-luciferase reporter, LRH-1 transfected, 24 h. inhibition, % at 3.6 µM. hit rate 0.13% among 360,000;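 active means inhibition above the mean inhibition of all tested compounds plus 3 SD, cut at about 73% in these data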
NCOA3 inh = inhibitors of human steroid receptor coactivator 3 (SRC3) | hit rate 0.17% among 360,000 | HEK293 GAL4-SRC3 luciferase reporter, luminescence | Q9Y6Q9 | inhibition, % at 3.6 µM;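 active means inhibition above a per-campaign cutoff, the mean of all compounds plus 3 SD, cut at about 60% in these data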;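 further: higher means less SRC3-driven luciferase light from the GAL4 reporter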
NCOA2 inhibitor = human SRC2 (NCOA2) inhibition. hit rate 0.17% among 370,000. Q15596. inhibition, % at 9 µM. HEK293 GAL4-SRC2 luciferase reporter, luminescence;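 active means inhibition above the mean inhibition of all tested compounds plus 3 SD, set per campaign, cut at about 52% in these data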
NCOA1 inh = inhibits human SRC1 coactivator; Q15788; AID 588354; hit rate 0.12% among 360,000; inhibition, % at 3.6 µM; HEK293 GAL4-SRC1 luciferase reporter, luminescence;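 active means inhibition above the campaign mean plus 3 SD, with each screening campaign given its own cutoff, cut at about 60% in these data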
COUP-TFII inh = inhibitors of human COUP-TFII (NR2F2). hit rate 0.7% among 370,000. HEK293T NGFI-A luciferase reporter, luminescence. inhibition, % at 8.6 µM. AID 686940;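 active means inhibition above a per-plate cutoff, mean inhibition of test wells between control levels plus 3 SD, cut at about 38% in these data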;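 further: cells cotransfected with COUP-TFII expression vector driving the NGFI-A reporter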
Target sequence (P24468 whole entry, looked up): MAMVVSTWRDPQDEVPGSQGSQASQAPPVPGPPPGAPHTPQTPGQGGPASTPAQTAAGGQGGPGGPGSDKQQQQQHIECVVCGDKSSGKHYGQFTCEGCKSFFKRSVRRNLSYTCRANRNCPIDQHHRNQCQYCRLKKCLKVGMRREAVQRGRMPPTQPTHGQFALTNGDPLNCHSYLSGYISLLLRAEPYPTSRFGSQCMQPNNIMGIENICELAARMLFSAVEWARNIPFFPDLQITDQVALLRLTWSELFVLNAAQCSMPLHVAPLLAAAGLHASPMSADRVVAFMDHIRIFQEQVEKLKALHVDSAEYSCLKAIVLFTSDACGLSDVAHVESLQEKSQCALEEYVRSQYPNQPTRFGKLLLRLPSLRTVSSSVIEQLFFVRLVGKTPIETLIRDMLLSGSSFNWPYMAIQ
VP16 Luc counter = counter-screen for COUP-TFII antagonists: inhibitors of VP16 | inhibition, % at 8.5 µM | HEK293 Gal4-VP16 luciferase reporter, luminescence | AID 687007 | hit rate 25% among 2,500 | shares compounds with COUP-TFII inh; in the data active means inhibition above about 13%
COUP-TFII conf = confirmation of human COUP-TFII (NR2F2) inhibitors | hit rate 45% among 2,500 | inhibition, % at 8.5 µM | HEK293 NGFI-A luciferase reporter, luminescence | AID 687008 | shares compounds with COUP-TFII inh;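 active means mean inhibition over three repeats above a set limit taken from the earlier primary screen, cut at about 38% in these data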
Numbers stand for hits; n = inactive; x = no result shown. An excerpt weighted towards active compounds, which were near 1.1% of everything screened.

SMILES | GalR3 antag | NR5A2 inv ag | NCOA3 inh | NCOA2 inhibitor | NCOA1 inh | COUP-TFII inh | VP16 Luc counter | COUP-TFII conf
CN1C2=N[C@@H](c3ccccc3)CC(=O)N2/C(=C\c2ccccc2)[C@H]1c1ccccc1 | x | x | x | x | x | n | x | x
O=C(COC(=O)CCc1c[nH]c2ccccc12)Nc1ccccc1 | n | n | n | n | n | 63 | n | n
Cc1ccc(S(=O)(=O)c2cccc(S(=O)(=O)N3CCCC3)c2)cc1S(=O)(=O)N1CCCC1 | n | n | n | n | n | 61 | n | n
Cc1ccsc1/C=N/NC(=O)c1nnn(-c2nonc2N)c1-c1ccccc1 | n | n | n | n | n | n | x | x
O=C(NCCN1CCC(n2c(=O)[nH]c3cc(Cl)ccc32)CC1)c1ccc(F)cc1 | n | x | x | n | x | n | x | x
Cc1nnsc1C(=O)NC1CCCc2c1cnn2-c1ccccc1F (stereo not drawn) | n | n | n | n | n | 45 | n | 45
CCn1c(Oc2ccccc2)nc2c1c(=O)n(C)c(=O)n2C | n | n | n | n | n | n | x | x
COc1cccc(OC[C@@H](O)CN2CCC(C(O)(c3ccccc3)c3ccccc3)CC2)c1 | x | x | x | n | x | n | x | x
S=C(NCc1ccc(Cl)cc1)OC1CCC12CCC(c1ccccc1)CC2 (stereo not drawn) | x | x | x | n | x | n | x | x
COc1ccc(NC(=O)C2Cc3c(-c4cccc(F)c4)ccnc3O2)cc1OC (stereo not drawn) | n | n | n | n | n | 51.6 | n | n
CCc1ccc(Nc2n[n+](-c3ccccc3)c(-c3c(Cl)cccc3Cl)s2)cc1 | n | n | n | n | n | 66 | 16 | n
COc1ccc(C)cc1S(=O)(=O)N1CCc2ccccc2C1 | n | n | n | n | n | n | x | x
COc1ccc(Nc2nc(N3CCCCC3)c3ccccc3n2)cc1 | n | n | n | n | n | 38 | n | n
O=C(Nc1ccc(Br)cc1)c1ccc(F)c(S(=O)(=O)NCc2cccs2)c1 | 109 | n | n | n | n | 72 | n | 56
COc1ccc(/C=C/C(=O)Nc2ccc(C)c(S(=O)(=O)N3CCOCC3)c2)cc1 | n | n | n | n | n | 68.5 | n | n
CCN1CCCCC(NC(=O)c2ccccc2)C1=O (stereo not drawn) | x | x | x | n | x | n | x | x
COc1ccc(-c2cc(C3CCN(c4ccc(C(C)=O)cc4[N+](=O)[O-])CC3)[nH]n2)cc1 | n | n | n | n | n | 42 | n | n
O=C(Nc1cccc(S(=O)(=O)N2CCOCC2)c1)c1cccc(S(=O)(=O)N2CCCCC2)c1 | n | n | n | n | n | n | x | x
COc1ccc(NC(=O)CN(C)CC(=O)Nc2ccc(C)c(S(=O)(=O)N3CCCCC3)c2)cc1 | n | n | n | n | n | n | x | x
O=C(Nc1ccc(F)c(Cl)c1)C1Cc2c(-c3ccco3)ccnc2O1 (stereo not drawn) | n | n | n | n | n | 40.6 | n | n
CC(C)(C)CC(=O)Nc1nnc(C(F)(F)F)s1 | n | n | n | n | n | n | x | x
O=C(Nc1ccc(S(=O)(=O)Nc2ccc(Cl)cc2)cc1)C1CCCO1 (stereo not drawn) | n | n | n | n | n | n | x | x
CCC(=O)N1CCN(c2ccc(NC(=S)NC(=O)COc3ccccc3)cc2)CC1 | n | n | n | n | n | n | x | x
O=C(Nc1nc2c(Br)cccc2s1)c1ccc2c(c1)OCCO2 | x | x | x | x | x | n | x | x
FC(F)(F)c1ccc2nc(CNc3nc(N4CCOCC4)nc4c3ncn4-c3ccsc3)[nH]c2c1 | x | x | x | x | x | 69 | 23 | 42
SMILES | GalR3 antag | NR5A2 inv ag | NCOA3 inh | NCOA2 inhibitor | NCOA1 inh | COUP-TFII inh | VP16 Luc counter | COUP-TFII conf
CCOC(=O)C1CCCCN1C(=O)CCc1c(C)nc2cc(-c3ccccc3)nn2c1C (stereo not drawn) | n | n | n | 70 | n | 52 | n | n
CCN1CCN(Cc2ccc(NC(=O)c3cccc(-c4ccc5nc(NC(=O)C6CC6)sc5n4)c3)cc2C(F)(F)F)CC1 | n | x | x | n | x | 40 | n | 40
COc1ccc(CCNC(=O)C(=O)NCC2OCCN2S(=O)(=O)c2ccc(Cl)cc2)cc1OC (stereo not drawn) | x | n | n | n | n | 42 | n | n
COc1ccc(Nc2ncnc3ccccc23)cc1 | n | n | n | n | n | n | x | x
CCN(CC)C(=O)c1oc2ccc(S(=O)(=O)N3CC(C)CC(C)C3)cc2c1C (stereo not drawn) | n | n | n | n | n | 51 | n | 49
CCn1c(C)cc(C(=O)CN2C(=O)c3ccccc3S2(=O)=O)c1C | n | n | n | n | n | 41 | 41 | 72
O=C(c1cc(COc2c(F)cccc2F)on1)N1CCC(c2ccncc2)CC1 | n | n | n | n | n | 60 | n | 47
CC[C@@H](CCCCCC#N)CCC(=O)N(c1ccccc1)c1ccccc1 | x | x | x | n | x | n | x | x
Cc1ccc(-c2cc(-c3nnc(SCC(=O)N4c5ccccc5Sc5ccc(Cl)cc54)n3N)[nH]n2)cc1 | x | x | x | n | x | n | x | x
CCOC(=O)c1ccc(NC(=O)c2cccc(S(=O)(=O)N3CCOCC3)c2)cc1 | n | n | n | n | n | 38.2 | n | n
COc1cccc(-c2[nH]nc3c2C(c2ccoc2)C(C#N)=C(N)O3)c1 (stereo not drawn) | n | n | n | n | n | n | x | x
Cc1ccc(-n2nc3c(=O)n(C(C)C(=O)NCCC4=CCCCC4)nc(C)c3c2C)cc1 (stereo not drawn) | n | n | n | n | n | 71 | n | 62
COc1ccc(NC(=O)C(CCCCNC(=O)OC(C)(C)C)NC2(C(=O)NCCc3c[nH]c4ccccc34)CCCCC2)cc1 (stereo not drawn) | x | x | x | x | x | n | x | x
c1ccc(-c2nnc(SCc3nc4ccccc4[nH]3)n2Cc2ccco2)cc1 | n | n | n | n | n | n | x | x
O=C(c1ccc2c(=O)n(Cc3ccc(Cl)cc3)c(=S)[nH]c2c1)N1CCOCC1 | n | n | n | n | n | 39 | n | n
N#CCc1ccnc2ccccc12 | n | n | n | n | n | n | x | x
O=C(NCc1cccnc1)C1CCN(C(=O)c2ccc(Cl)cc2Cl)CC1 | n | n | n | n | n | n | x | x
Nn1c(SCC(=O)N2CCOCC2)nnc1-c1cc(-c2ccc(F)cc2)n[nH]1 | x | x | x | n | x | n | x | x
Cc1nc(Nc2ncc(C(=O)Nc3c(C)cccc3Cl)s2)cc(N2CCN(CCO)CC2)n1 | x | x | x | n | x | 39.0 | n | n
CC1(C)OC2C(O1)[C@@H](CO)O[C@H]2n1cnc2c(N)ncnc21 (stereo partly drawn) | n | n | n | n | n | n | x | x
CCOC(=O)/C(C#N)=C/c1cn(CCC(=O)O)nc1-c1ccccc1 | n | n | n | n | n | n | x | x
O=[N+]([O-])c1ccc2nc(CNc3nc(N4CCOCC4)nc4c3ncn4-c3ccsc3)[nH]c2c1 | x | x | x | x | x | 58 | 28 | 48
O=[N+]([O-])c1nn(-c2ccc3c(c2)OCCO3)n(O)c1=Nc1ccccc1 | n | 94 | 85 | 84 | 76 | 91 | n | n
COc1ccc(-n2c(Cc3cccs3)nnc2SCC(=O)Nc2cccc3ccccc23)cc1 | x | x | x | n | x | n | x | x

Source: PubChem
